# In PubChem BioAssay (Tox21):
# Values without a mark were called inactive. Results filed as inconclusive are left out. A call without a number means that no potency is given here. Activity calls are given as the source filed them. Unless noted, calls come from the whole dose curve; as a rule, active = well fitted curve in the direction sought with a large enough effect in the repeat runs; inconclusive = weak or mixed curves; inactive = no such curve, though single readings can be large; an effect the other way counts as inactive or inconclusive.
# How the values were obtained:
# [1] = qHTS assay to identify small molecule antagonists of the constitutive androstane receptor (CAR) signaling pathway - cell viability counter screen (AID 1224837); note: nearly all actives have a fitted effect of over 45% in size
# In short: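 Read-out: CellTiter-Fluor fluorescence after 23 hr at 37 C/5% CO2. Cells: HepG2 double-stable for hCAR and CYP2B6-2.2kb. Compounds tested at 15 concentrations in the presence of CITCO, final concentration 50 nM.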
# [2] = molecular target: Nuclear receptor subfamily 1 group I member 3 (Homo sapiens) (UniProt Q14994); assay: qHTS assay to identify small molecule antagonists of the constitutive androstane receptor (CAR) signaling pathway (AID 1224838);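 note: HepG2 cells stably expressing hCAR with CYP2B6 luciferase reporter stimulated by CITCO; nearly all actives have a fitted effect of over 40% in size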; note: potency is the fitted concentration of half-maximal effect
# Sequence of Nuclear receptor subfamily 1 group I member 3 (Homo sapiens) (Q14994 whole entry, looked up): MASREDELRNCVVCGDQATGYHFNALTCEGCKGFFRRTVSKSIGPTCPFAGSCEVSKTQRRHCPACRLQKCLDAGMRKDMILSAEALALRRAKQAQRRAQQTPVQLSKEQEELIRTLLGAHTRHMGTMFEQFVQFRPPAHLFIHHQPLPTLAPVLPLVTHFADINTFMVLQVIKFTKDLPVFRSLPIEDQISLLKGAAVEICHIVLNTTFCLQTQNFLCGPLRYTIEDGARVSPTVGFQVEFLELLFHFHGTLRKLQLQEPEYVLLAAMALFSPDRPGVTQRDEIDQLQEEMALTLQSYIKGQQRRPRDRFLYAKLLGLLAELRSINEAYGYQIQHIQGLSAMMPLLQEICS
# In short: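 Read-out: ONE-Glo luciferase luminescence after 30 min at room temperature. HepG2-CYP2B6-hCAR double-stable cells, compounds in 15-point titration plus 50 nM CITCO final, 24 h at 37 C/5% CO2.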
# [3] = molecular target: Nuclear receptor subfamily 1 group I member 3 (Homo sapiens) (UniProt Q14994); assay: qHTS assay to identify small molecule agonists of the constitutive androstane receptor (CAR) signaling pathway (AID 1224839);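 note: HepG2 cells stably carrying human CAR and a CYP2B6 luciferase reporter; nearly all actives have a fitted effect of over 15% in size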
# In short: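 Luminescence read-out (ONE-Glo, 30 min, room temperature) from double-stable HepG2-CYP2B6-hCAR cells exposed 24 h to 15-point compound series in presence of 0.75 uM PK11195 final.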
# [4] = qHTS assay to identify small molecule antagonists of the estrogen related receptor signaling pathway with the pleiotropic PPARgamma coactivator (PGC) from Tox21 10K library - cell viability counter screen (AID 1224840; active = well fitted cell-killing curve with a large enough effect in the repeat runs, not every such curve was filed as active; note: nearly all actives have a fitted effect of over 40% in size)
# In short: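 Fluorescence read-out of CellTiter-Fluor viability reagent, added after cells had been exposed to compound in DMSO for 17.5 h at 37 C; 30 min development at 37 C/5% CO2. Cells: PGC/ERR line, 2,000/well.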
# [5] = qHTS assay to identify small molecule antagonists of the estrogen related receptor signaling pathway with the pleiotropic PPARgamma coactivator (PGC) from Tox21 10K library (AID 1224841; call rule not given here; note: actives are mostly falling curves and most rising ones were filed inactive; nearly all actives have a fitted effect of over 50% in size; note: potency is the fitted concentration of half-maximal effect)
# In short: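 Luminescence read-out (One-Glo luciferase reagent, 30 min at room temperature) from PGC/ERR cells exposed to DMSO-dissolved test compounds for 18 h at 37 C; cells, 2,000 per well, had been preincubated 6 h before compound transfer.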
# [6] = qHTS assay to identify small molecule agonists of the estrogen related receptor signaling pathway with the pleiotropic PPARgamma coactivator (PGC) from Tox21 10K library (AID 1224842); note: nearly all actives have a fitted effect of over 15% in size
# In short: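 PGC/ERR reporter cell line, 2,000 cells per well, incubated 6 h at 37 C before 23 nL compound in DMSO was added. After 18 h at 37 C, One-Glo luminescence read following 30 min at room temperature.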
# [7] = molecular target: Thyrotropin receptor (Homo sapiens) (UniProt P16473); assay: qHTS assay to identify small molecule agonists of the thyroid stimulating hormone receptor (TSHR) signaling pathway (AID 1224843; calls by dose curve; note: nearly all actives have a fitted effect of over 45% in size)
# Sequence of Thyrotropin receptor (Homo sapiens) (P16473 whole entry, looked up): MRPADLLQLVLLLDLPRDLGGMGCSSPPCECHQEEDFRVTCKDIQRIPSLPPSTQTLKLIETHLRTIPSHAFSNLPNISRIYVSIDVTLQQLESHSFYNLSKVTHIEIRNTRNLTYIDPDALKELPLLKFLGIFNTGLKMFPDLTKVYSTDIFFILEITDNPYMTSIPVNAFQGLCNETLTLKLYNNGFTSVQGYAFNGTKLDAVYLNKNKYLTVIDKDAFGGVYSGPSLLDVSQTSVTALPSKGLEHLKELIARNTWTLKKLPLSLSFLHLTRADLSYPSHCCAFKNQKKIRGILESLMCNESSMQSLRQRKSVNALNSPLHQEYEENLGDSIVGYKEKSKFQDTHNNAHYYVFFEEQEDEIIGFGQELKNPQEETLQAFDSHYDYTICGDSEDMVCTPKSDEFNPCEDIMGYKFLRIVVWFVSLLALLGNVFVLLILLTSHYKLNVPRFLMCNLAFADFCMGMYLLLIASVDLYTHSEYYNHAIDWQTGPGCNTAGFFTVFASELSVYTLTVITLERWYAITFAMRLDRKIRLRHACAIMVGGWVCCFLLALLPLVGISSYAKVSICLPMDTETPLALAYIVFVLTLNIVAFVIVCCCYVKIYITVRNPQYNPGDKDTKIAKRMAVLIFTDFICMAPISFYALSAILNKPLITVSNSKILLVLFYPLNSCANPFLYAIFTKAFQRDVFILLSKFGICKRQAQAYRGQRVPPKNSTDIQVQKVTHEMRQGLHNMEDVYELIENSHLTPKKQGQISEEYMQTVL
# In short: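 Agonist-mode screen: TSHR HEK293 cells received test chemicals for half an hour at room temperature, then HTRF cAMP detection reagents for one hour prior to fluorescence measurement. Each chemical ran as a 15-concentration series, triplicated.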
# [8] = qHTS assay to identify small molecule agonists of the hypoxia (HIF-1) signaling pathway - cell viability counter screen (AID 1224844; calls by dose curve; note: nearly all actives have a fitted effect of over 50% in size)
# In short: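 CellTiter-Glo luminescence read-out, 30 min RT, taken in the same wells as the beta-lactamase HRE reporter assay; HRE-bla ME-180 cells, 0.5% dialyzed FBS, 17 hr compound treatment at 37C, 5% CO2.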
# [9] = qHTS assay to identify small molecule agonists of the hypoxia (HIF-1) signaling pathway (AID 1224846; active = well fitted activation curve with a large enough effect in the signal ratio in the repeat runs, not every such curve was filed as active; the % refers to the signal ratio)
# In short: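 Beta-lactamase FRET read-out (CCF4-AM substrate) from ME-180 cells carrying an HRE-driven bla reporter, after 17 hrs compound exposure at 37C/5% CO2. Cells were seeded at 2,000 per well in 0.5% dialyzed FBS medium and preincubated 5 hrs.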
# [10] = qHTS assay to identify small molecule agonists of H2AX - cell viability counter screen (AID 1224847; calls by dose curve; note: top concentration of the series differs between compounds; nearly all actives have a fitted effect of over 30% in size)
# In short: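 CHO-K1 wt, 1000 cells/well, o/n 37C; cpds 15 conc, 3 h 37C, 0.76% DMSO; CellTiter-Glo, 30 min RT, luminescence.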
# [11] = qHTS assay to identify small molecule antagonists of the estrogen related receptor (ERR) signaling pathway from Tox21 library (AID 1224848); note: nearly all actives have a fitted effect of over 50% in size
# In short: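 Quantitative high-throughput format: ERR reporter cells (2,000/well) pre-incubated 6 h, treated 18 h at 37 C with compounds in DMSO alongside positive and negative controls, then read by ONE-Glo luminescence.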
# [12] = qHTS assay to identify small molecule agonists of the estrogen related receptor (ERR) signaling pathway from Tox21 library (AID 1224849; calls by dose curve; note: nearly all actives have a fitted effect of over 15% in size); conditions: ERR reporter cell line, ONE-Glo luciferase, 18 h; at 92.4 µM (top of the series) unless noted
# In short: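 Luminescence readout (ONE-Glo, 30 min RT) after 18 h compound exposure at 37 C of NTP-supplied ERR reporter cells; cells were plated 6 h before compound addition by pin tool.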
# [13] = qHTS RealTime-Glo MT Cell Viability Assay in HepG2 cells - 24 hour (AID 1224867); note: nearly all actives have a fitted effect of over 50% in size
# In short: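 Tox21 10K library screened in qHTS format on HepG2 cells carrying RealTime-Glo reagents. Compounds were added after a 5 h preincubation, and the luminescent signal from continuous culture was measured repeatedly during 40 h treatment.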
# [14] = qHTS RealTime-Glo MT Cell Viability Assay in HEK293 cells - 32 hour (AID 1224868)
# In short: (§1)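 Luminescence generated by NanoLuc from substrate produced by living HEK293 cells served as the viability signal. Each value reflects the reading at its stated time point during continuous 40 h compound exposure at 37 C.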
# [15] = A CellTox Green Cytotoxicity Assay to monitor cytotoxicity in HEK293 cells - 0 hour (AID 1224869); note: nearly all actives have a fitted effect of over 50% in size
# In short: (§2)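 Read-out: fluorescence of a cell-impermeant cyanine dye staining DNA of dead cells, proportional to cytotoxicity. HEK293, 600 cells/well with reagent, compound (23 nL DMSO) added after 5 h; reads at 0, 8, 16, 24, 32, 40 h.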
# [16] = qHTS RealTime-Glo MT Cell Viability Assay in HepG2 cells - 40 hour (AID 1224870); note: nearly all actives have a fitted effect of over 50% in size
# In short: (§3)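 HepG2 cells (600/well) mixed with RealTime-Glo MT reagent, settled 5 h at 37 C/5% CO2 before compound addition. Nonlytic NanoLuc luminescence from viable-cell prosubstrate reduction read repeatedly during 40 h treatment at 37 C.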
# [17] = A CellTox Green Cytotoxicity Assay to monitor cytotoxicity in HEK293 cells - 40 hour (AID 1224871); note: nearly all actives have a fitted effect of over 45% in size
# In short: as §2
# [18] = qHTS RealTime-Glo MT Cell Viability Assay in HEK293 cells - 16 hour (AID 1224872)
# In short: as §1
# [19] = qHTS RealTime-Glo MT Cell Viability Assay in HepG2 cells - 8 hour (AID 1224873); note: nearly all actives have a fitted effect of over 55% in size
# In short: as §3
# [20] = qHTS assay to identify small molecule agonists of H2AX (AID 1224845; active = well fitted activation curve with a large enough effect in the signal ratio in the repeat runs, not every such curve was filed as active; the % refers to the signal ratio)
# In short: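 Wild-type CHO-K1 cells, plated overnight, exposed 3hr at 37C to 15 concentrations (0.76% DMSO final). Lysed, then HTRF anti-pH2AX (S139) cryptate and anti-H2AX-d2 antibodies, 24 hr room temperature; 665/620 nm emission read.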
Compound,Potency [1],Potency [2],Potency [3],Potency [4],Potency [5],Potency [6],Potency [7],Potency [8],outcome [9],Potency [10],Potency [11],"activity change, positive = activation [12]",Potency [13],Potency [14],Potency [15],Potency [16],Potency [17],Potency [18],Potency [19],Potency [20]
CCCCCCCCC(CO)CCCCCC (stereo not given),inactive,inactive,inactive,inactive,inactive,inactive,inactive,inactive,inactive,inactive,inactive,4.04%,inactive,inactive,inactive,inactive,inactive,inactive,inactive,
CCCc1ccccc1,inactive,inactive,inactive,inactive,inactive,inactive,inactive,inactive,inactive,inactive,inactive,2.82%,inactive,inactive,inactive,inactive,inactive,inactive,inactive,inactive
O=C(O)C(c1ccc(Cl)cc1)c1ccc(Cl)cc1,inactive,inactive,inactive,inactive,inactive,inactive,inactive,inactive,inactive,inactive,inactive,-7.31%,inactive,inactive,inactive,inactive,inactive,inactive,inactive,inactive
C=CCCCCCC,inactive,inactive,inactive,inactive,inactive,inactive,inactive,inactive,inactive,inactive,inactive,4.67%,inactive,inactive,inactive,inactive,inactive,inactive,inactive,
CCCC[C@H]1CN(CC2CCOCC2)C(=O)OC12CCN(C1(C)CCN(C(=O)c3c(C)ncnc3C)CC1)CC2,inactive,inactive,inactive,inactive,inactive,inactive,,inactive,inactive,inactive,inactive,-0.219%,inactive,inactive,inactive,inactive,inactive,inactive,inactive,inactive
CCOc1ccc(NC(=O)CC(C)=O)cc1,inactive,inactive,inactive,inactive,inactive,inactive,,inactive,inactive,inactive,inactive,-8.93%,inactive,inactive,inactive,inactive,inactive,inactive,inactive,inactive
CC(O)C1CCCCC1 (stereo not given),inactive,inactive,inactive,inactive,inactive,inactive,,inactive,inactive,inactive,inactive,6.48%,inactive,inactive,inactive,inactive,inactive,inactive,inactive,inactive
N=C(N=C(N)N)N1CCOCC1,inactive,inactive,inactive,inactive,inactive,inactive,inactive,inactive,,inactive,inactive,10.8% [at 42.5 µM],inactive,inactive,inactive,inactive,inactive,inactive,inactive,inactive
CN1CCC(=C2c3ccccc3C=Cc3ccccc32)CC1,inactive,inactive,inactive,inactive,inactive,inactive,inactive,,,inactive,inactive,5.98% [at 42.5 µM],,,inactive,inactive,,inactive,inactive,inactive
CCCCCCCCCO,inactive,inactive,inactive,inactive,inactive,inactive,,inactive,inactive,inactive,inactive,5.42%,inactive,inactive,inactive,inactive,inactive,inactive,inactive,inactive
C=C(C)C(=O)OCCOc1ccccc1,inactive,inactive,inactive,inactive,inactive,inactive,,inactive,inactive,inactive,inactive,3.64%,inactive,inactive,inactive,inactive,inactive,inactive,inactive,inactive
CCCCCCCC/C=C\CCCCCCCC(N)=O,inactive,inactive,inactive,inactive,inactive,inactive,inactive,inactive,,,inactive,-4.69%,inactive,,inactive,inactive,,,inactive,
Cc1ccccn1,inactive,inactive,inactive,inactive,inactive,inactive,,inactive,inactive,inactive,inactive,1.44%,inactive,inactive,inactive,inactive,inactive,inactive,inactive,inactive
Nc1nc(N)c2nc(CNc3ccc(C(=O)N[C@@H](CCC(=O)O)C(=O)O)cc3)cnc2n1,inactive,40.4 nM (active),inactive,inactive,114 nM (active),inactive,inactive,inactive,,inactive,,-62.3%,inactive,,inactive,inactive,inactive,inactive,inactive,
Cc1ccc(C(=O)C(C)CN2CCCCC2)cc1 (stereo not given),inactive,inactive,inactive,inactive,inactive,inactive,,inactive,inactive,inactive,inactive,4.97% [at 42.5 µM],inactive,inactive,inactive,inactive,inactive,inactive,inactive,inactive
